Results published in ChEMBL document CHEMBL4513146, “CO-ADD screening of Karazin Kharkiv National University (Ukraine) compounds”.
Potency and affinity values are given separately.

What was measured:
Staphylococcus aureus = details: Concentration 32 ug.mL-1;; ASSAY_TEST Inhibition of Bacterial Growth; detection method Absorption (OD600); MEDIA CAMHB; plate type 384well; NBS; CORNING #3640; time 18 hr
Escherichia coli = details: Concentration 32 ug.mL-1;; ASSAY_TEST Inhibition of Bacterial Growth; detection method Absorption (OD600); MEDIA CAMHB; plate type 384well; NBS; CORNING #3640; time 18 hr

Row | Structure (SMILES) | Inhibition (Staphylococcus aureus) [%] | Inhibition (Escherichia coli) [%]
1 | CCc1ccccc1Sc1nccn2c(=O)n(CC(=O)Nc3c(C)cccc3C)nc12 | 13.44 | 0
2 | COc1ccc(NC(=O)Cn2nc3ccc(SC4CCCCC4)nn3c2=O)c(OC)c1 | 7.02 | -7.62
3 | Cc1nnc2ccc(S(=O)(=O)N(Cc3ccccc3)c3cccc(F)c3)cn12 | 2.5 | -6.96
4 | CCc1cccc(NC(=O)CSc2nnc3c(=O)n(-c4cccc(OC)c4)ccn23)c1 | 9.81 | -1.21
